# Measured values from PubChem BioAssay AID602366 (National Center for Advancing Translational Sciences (NCATS), 2012).
# Results filed as inconclusive are left out. Activity calls are given as the source filed them. Calls follow the shape of the dose curve; as a rule, active = well fitted inhibition curve with a large enough effect; inconclusive = small, poorly fitted or top-dose-only effect; inactive = flat fitted curve, though single readings scatter.
# Assay: qHTS Assay for Inhibitors of Bacillus subtilis Sfp phosphopantetheinyl transferase (PPTase): SAR in B subtilis HM489
# Conditions: B. subtilis HM489 whole-cell Sfp-dependent phenotype; series mostly up to 114 µM
# From the text: The covalent attachment of a phosphopantetheinyl (4'-PP) arm to a variety of synthases and other proteins is a key posttranslational protein modification. The 4'-PP is installed on the proteins post-translationally from coenzyme A (CoA) on a conserved serine residue by action of phosphopantetheinyl transferase (PPTase) enzymes. Phosphopantetheinylation is essential for synthase activity, and removal of the PPTase gene precludes natural product synthesis in microorganisms, or in the case of fatty acid biosynthesis, renders the organism unviable. PPTase enzymes belong to a distinct structural superfamily. Within bacteria, these enzymes are grouped into two classes based upon primary structure, the AcpS-Type and Sfp-Type PPTases.
# Sfp-type PPTases, corresponding to an activator of surfactin production in Bacillus subtilis, are responsible for modifying type I polyketide and nonribosomal peptide synthases of prokaryotes. Sfp-type PPTases are responsible for the activation of a variety of pathogen-associated virulence factors. Among these compounds are toxins such as mycolactone from Mycobacterium ulcerans, siderophores such as vibriobactin from Vibrio cholerae or mycobactin from Mycobacterium tuberculosis, as well as the mycolic acids which form the waxy cell wall of Mycobacteria. The biosyntheses of these natural products are considered attractive targets for drug design.
# In search of small molecule Sfp-PPTase inhibitors, a fluorescence quenching assay was developed for detection of Bacillus subtilis Sfp-PPTase enzymatic activity in a miniaturized high-throughput format. The consensus ybbr acceptor peptide […] was N-terminally labeled with Black Hole Quencher-2 (BHQ-2) and used in combination with rhodamine-labeled coenzyme A as a co-substrate.
# Phosphopantetheinyl transfer is a process essential to cellular viability and maintenance. Cellular permeable and stable compounds acting as PPTase inhibitors are anticipated to be antimicrobial agents in organisms with complimenting genotypes. […] This experiment evaluated a series of test compounds for antimicrobial activity with B. subtilis HM489 (genotype: acpS- and sfp+), a strain that contains a targeted lesion in the acpS locus and thus requires a functional Sfp gene product for viability. [Mootz HD, 2001] This strain is expected to be sensitized to cell-permeable Sfp inhibitors.
# NIH Chemical Genomics Center [NCGC]
# NIH Molecular Libraries Probe Centers Network [MLPCN]
# Assay Submitter (PI): Michale Burkart, University of California, San Diego
# Bacillus subtilis HM489 is maintained on lysogeny broth (LB) solidified by the addition of 1.5% w/v agar. Single colonies were used to LB medium (2 mL) and shaken overnight at 30 deg C. In the morning, this culture (100 uL) was used to seed a fresh LB medium (10 mL) and was shaken at 30 deg C until the culture OD600 reached 0.5. This culture was diluted 1:100 in fresh LB medium to provide the inoculum below.
# Bacterial susceptibility.
# LB medium (2 uL) is dispensed into wells of a sterile white 1536-well plate. Test compounds (23 nL) prepared as serial dilutions in DMSO are added to the plate by pintool transfer. Innoculum (2 uL) is added; the plates are covered with a vented Kalypsys assay lid and incubated at 30 deg C. After 5 h, Bac-Titer Glo (4 uL; Promega Corp, Madison, WI) is added to the plates. They are incubated 10 minutes at room temperature and then the luminescence detected in a ViewLux multimodal plate reader.
row,Structure (SMILES),Potency
1,Cc1cc(C)nc(NC(=S)N2CCN(c3ncccc3C#N)CC2)c1,inactive
2,COc1ccnc(NC(=S)N2CCN(c3cccc(Cl)c3Cl)CC2)c1,8.35 µM (active)
3,COc1ccnc(NC(=S)N2CCN(c3ncc(C(F)(F)F)cc3Cl)CC2)c1,6.63 µM (active)
4,Cc1ccnc(NC(=S)N2CC3CN(c4ncc(C(F)(F)F)cc4Cl)CC3C2)c1 (centres undefined),11.8 µM (active)
5,CSC(Cc1ccc(Cl)cc1)C(=O)Nc1ccc(Cl)cc1C(=O)O (centres undefined),26.4 µM (active)
6,Cc1ccnc(NC(=S)Nc2cccc(C(F)(F)F)c2)c1,10.5 µM (active)
7,COc1ccnc(NC(=S)N2CCN(c3ccc(Cl)cc3Cl)CC2)c1,10.5 µM (active)
8,Cc1cc(C)nc(NC(=S)N2CCN(c3ccc(F)c(F)c3F)CC2)c1,21 µM (active)
9,Cc1ccnc(NC(=S)N[C@@H]2CCN(c3cccc(C(F)(F)F)c3)C2)c1,29.6 µM (active)
10,Cc1ccnc(NC(=S)N2CCN(c3cc(C(F)(F)F)cc(C(F)(F)F)c3)CC2)c1,11.8 µM (active)
11,Cc1ccnc(NC(=S)N2CC3CN(c4cccc(C(F)(F)F)c4)CC3C2)c1 (centres undefined),5.27 µM (active)
12,Cc1cc(C)nc(NC(=S)N2CCN(c3ccc([N+](=O)[O-])cc3Cl)CC2)c1,18.7 µM (active)
13,FC(F)(F)c1cc(N2CCN(C(=S)Nc3cc(Cl)ccn3)CC2)cc(C(F)(F)F)c1,4.18 µM (active)
14,FC(F)(F)c1cccc(N2CCN(C(=S)Nc3cc(C(F)(F)F)ccn3)CC2)c1,10.5 µM (active)
15,Cc1ccnc(NC(=S)N2CCCc3ccc(C(F)(F)F)cc32)c1,inactive
16,COc1cccc(NC(=S)N2CCN(c3ccc(Cl)c(Cl)c3)CC2)n1,inactive
17,Cc1cc(C)nc(NC(=S)N2CC3CN(c4ccc(Cl)cc4C(F)(F)F)CC3C2)c1 (centres undefined),9.37 µM (active)
18,Cc1cc(C)nc(NC(=S)N2CCN(c3cc(Br)cc(C(F)(F)F)c3)CC2)c1,4.69 µM (active)
19,Cc1ccnc(NC(=S)N2CCN(c3cccc(C(F)(F)F)c3)CC2)c1,10.5 µM (active)
20,Cc1cc(C)nc(NC(=S)N2CCN(c3ccc(Cl)c(Cl)c3)CC2)c1,26.4 µM (active)
21,Cc1ccnc(NC(=S)N2CCN(c3cccc(N(C)C)c3)CC2)c1,46.9 µM (active)
22,Cc1ccnc(NC(=S)N2CCCN(c3cccc(C(F)(F)F)c3)CC2)c1,4.18 µM (active)
23,S=C(Nc1cc(Cl)ccn1)N1CCN(c2cccc(Cl)c2Cl)CC1,8.35 µM (active)
24,Cc1cc(C)nc(NC(=S)N2CCN(c3ccc(Cl)cc3Cl)CC2)c1,29.6 µM (active)
